Results: PubChem BioAssay AID1159580 (chemical genetic matrix, 2015)
The whole screen tested about 5,500 compounds, of which about 2,000 (36%) were called active. Another 18% or so got no clear call; they are omitted. Cut-off read from the data, not from the text of the source: active = normalized growth mostly below about 0.91 (no sharp cut-off); inconclusive = no clear call, values can overlap the other calls; inactive = mostly above about 0.92. Some of the results follow.

Assay: chemical genetic growth profiling, strain panel (AID 1159580);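 note: tested at 20 µM; growth read once vehicle control cultures reached saturation at 30 °C; 1 = growth at the plate median or of vehicle wells; lower values mean less growth of the strain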
Conditions: S. cerevisiae deletion strains, growth OD

Measured: normalized growth

COc1cccc2c(C)cc(=O)[nH]c12
active: locus YBR231C, strain swc5, stronger effect = lower value 0.909 | locus YDL192W, strain arf1, stronger effect = lower value 0.887 | locus YDR101C, strain arx1, stronger effect = lower value 0.908 | locus YDR195W, strain ref2 1.15 [resistant] | locus YDR392W, strain spt3, stronger effect = lower value 0.641 | locus YDR502C, strain sam2, stronger effect = lower value 0.875 | locus YER155C, strain BEM2 (second series), stronger effect = lower value 0.786 | locus YGL086W, strain mad1, stronger effect = lower value 0.889 | locus YGL240W, strain doc1, stronger effect = lower value 0.843 | locus YGL253W, strain hxk2, stronger effect = lower value 0.891 | locus YGR135W, strain pre9, stronger effect = lower value 0.887 | locus YHR142W, strain chs7, stronger effect = lower value 0.835 | locus YHR200W, strain rpn10, stronger effect = lower value 0.919 | locus YJL095W, strain BCK1, stronger effect = lower value 0.793 | locus YJL166W, strain qcr8, stronger effect = lower value 0.891
inactive: locus YAL021C, strain ccr4, stronger effect = lower value 1.01 | locus YAL026C, strain drs2, stronger effect = lower value 0.972 | locus YAL030W, strain snc1, stronger effect = lower value 0.977 | locus YBL061C, strain skt5, stronger effect = lower value 0.938 | locus YBR009C, strain hhf1, stronger effect = lower value 0.938 | locus YBR021W, strain FUR4, stronger effect = lower value 1.07 | locus YBR023C, strain chs3, stronger effect = lower value 0.928 | locus YBR171W, strain sec66, stronger effect = lower value 0.963 | locus YBR229C, strain ROT2, stronger effect = lower value 0.969 | locus YBR279W, strain paf1, stronger effect = lower value 0.987 | locus YCL011C, strain gbp2, stronger effect = lower value 0.924 | locus YCL016C, strain dcc1, stronger effect = lower value 0.949 | locus YCL029C, strain bik1, stronger effect = lower value 0.932 | locus YCL061C, strain MRC1, stronger effect = lower value 0.956 | locus YCL069W, strain vba3, stronger effect = lower value 0.98 | locus YCR088W, strain abp1, stronger effect = lower value 0.972 | locus YDL005C, strain med2, stronger effect = lower value 0.992 | locus YDL035C, strain GPR1, stronger effect = lower value 0.958 | locus YDL040C, strain nat1, stronger effect = lower value 0.972 | locus YDL074C, strain BRE1, stronger effect = lower value 0.853 | locus YDL101C, strain DUN1, stronger effect = lower value 0.941 | locus YDL134C, strain PPH21, stronger effect = lower value 0.961 | locus YDL185W, strain tfp1, stronger effect = lower value 0.933 | locus YDR001C, strain nth1, stronger effect = lower value 0.957 | locus YDR069C, strain doa4, stronger effect = lower value 0.971 | locus YDR137W, strain rgp1, stronger effect = lower value 0.847 | locus YDR159W, strain sac3, stronger effect = lower value 0.862 | locus YDR162C, strain NBP2, stronger effect = lower value 0.881 | locus YDR297W, strain sur2, stronger effect = lower value 0.974 | locus YDR318W, strain mcm21, stronger effect = lower value 0.949 | locus YDR334W, strain swr1, stronger effect = lower value 0.978 | locus YDR335W, strain msn5, stronger effect = lower value 0.941 | locus YDR388W, stronger effect = lower value 0.929 | locus YEL003W, strain gim4, stronger effect = lower value 0.971 | locus YEL037C, strain rad23, stronger effect = lower value 0.974 | locus YEL061C, strain CIN8 (second series), stronger effect = lower value 0.969 | locus YEL061C, strain CIN8, stronger effect = lower value 0.963 | locus YER015W, strain faa2, stronger effect = lower value 0.986 | locus YER016W, strain bim1, stronger effect = lower value 0.953 | locus YER110C, stronger effect = lower value 0.946 | locus YER111C, strain swi4, stronger effect = lower value 0.977 | locus YER155C, strain BEM2, stronger effect = lower value 0.946 | locus YER167W, strain BCK2, stronger effect = lower value 0.947 | locus YFR010W, strain ubp6, stronger effect = lower value 0.975 | locus YGL078C, strain dbp3, stronger effect = lower value 0.962 | locus YGL167C, strain pmr1, stronger effect = lower value 0.982 | locus YGL173C, strain kem1, stronger effect = lower value 0.962 | locus YGL227W, strain vid30, stronger effect = lower value 0.961 | locus YGL248W, strain PDE1, stronger effect = lower value 0.919 | locus YGR078C, strain PAC10, stronger effect = lower value 0.904 | locus YGR252W, strain gcn5, stronger effect = lower value 0.874 | locus YHR013C, strain ard1, stronger effect = lower value 0.848 | locus YHR027C, strain rpn1, stronger effect = lower value 0.984 | locus YHR030C, strain SLT2, stronger effect = lower value 0.945 | locus YHR079C, strain IRE1 (second series), stronger effect = lower value 0.933 | locus YHR094C, strain hxt1, stronger effect = lower value 0.953 | locus YHR129C, strain ARP1, stronger effect = lower value 0.936 | locus YIL066C, strain RNR3, stronger effect = lower value 0.929 | locus YIL073C, strain SPO22, stronger effect = lower value 0.812 | locus YIL125W, strain kgd1, stronger effect = lower value 0.96 | locus YIR030C, strain dcg1, stronger effect = lower value 0.954 | locus YJL092W, strain hpr5, stronger effect = lower value 0.972 | locus YJL095W, strain BCK1 (second series), stronger effect = lower value 0.965 | locus YJL115W, strain asf1, stronger effect = lower value 0.981 | locus YJL129C, strain trk1, stronger effect = lower value 0.966 | locus YJL134W, strain LCB3, stronger effect = lower value 0.968 | locus YJL154C, strain vps35, stronger effect = lower value 0.979 | locus YJL164C, strain tpk1, stronger effect = lower value 0.949 | locus YJL168C, strain set2, stronger effect = lower value 0.948 | locus YJL187C, strain SWE1 (second series), stronger effect = lower value 0.908
